# According to PubChem BioAssay (EPA / NIEHS):
# Results filed as inconclusive are left out. Active and inactive are the calls of the source. How the source made its calls: active means hit-call score of the fitted dose curve at least 0.9, where 1 is the maximum; inconclusive means response in the unintended direction; inactive means score below 0.9.
# Assays:
# [1] = ATG_M_06_XSP2: Attagene TRANS-FACTORIAL Multi-Species (XSP2) HepG2 Assay for M06 Transcription Factor (Internal Marker) (AID 2283811);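 further: hits are increases in signal above the DMSO baseline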
# Procedure, shortened: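 HepG2 cells transiently transfected with GAL4-UAS multiple reporter units, medium containing 3 nM 6-alpha-fluorotestosterone and 1.5 nM norgestrel; reporter mRNA measured 24 hours post-dosing by RT-PCR and capillary electrophoresis. Internal background marker, gain of signal vs DMSO.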
# [2] = biological target: frog Thyroid hormone Receptor alpha (TRa), thra-a (gene 397942) (UniProt P15204); assay: ATG_frTRa_XSP1: Attagene TRANS-FACTORIAL Multi-Species (XSP1) HepG2 Assay for frog Thyroid hormone Receptor alpha (TRa) (AID 2283804)
# Description: ATG_XSP1_multi-species_TRANS is a cell-based, multiplexed assay created by modifying the existing Attagene TRANS-FACTORIAL system to include a panel of nuclear receptors from some or all the following species: human (Homo sapiens), mouse (Mus musculus), frog (Xenopus laevis), zebrafish (Danio rerio), chicken (Gallus gallus), and turtle (Chrysemys picta). The ECOTOX-FACTORIAL format uses HepG2, a human liver cell line, with measurements taken at 24 hours after chemical dosing in a 24-well plate. Xsp1 included 3 nM 6-alpha-fluorotestosterone to partially stimulate the androgen receptor.ATG_frTRa_XSP1 is one of 29 assay components measured or calculated from the ATG_XSP1_multi-species_TRANS assay. It is designed to make measurements of mRNA induction, a form of inducible reporter, as detected with fluorescence intensity signals by Reverse transcription polymerase chain reaction (RT-PCR) and Capillary electrophoresis technology.The assay endpoint ATG_frTRa_XSP1 was analyzed in the positive analysis fitting direction relative to DMSO as the negative control and baseline of activity. Using a type of inducible reporter, measures of mRNA for gain-of-signal activity can be used to understand the reporter gene at the transcription factor-level as they relate to the gene TR. Furthermore, this assay endpoint can be referred to as a primary readout, because this assay has produced multiple assay endpoints where this one serves a reporter gene function. To generalize the intended target to other relatable targets, this assay endpoint is annotated to the nuclear receptor intended target family, where the subfamily is non-steroidal.
# Human liver HepG2 cells are transiently transfected with multiple reporter transcription units (MRTUs) in 6-well plates using FuGene 6 reagent (Roche; 3 ml FuGene/1 mg DNA). The MRTU constructs are regulated by a cis-regulating element (promoter). […] A major difference between the CIS and TRANS system is that in CIS activities of endogenous TFs are measured, whereas the TRANS assay evaluates changes in activities of exogenous, chimeric NR-Gal4 proteins. […] At the end of 24 hour incubation, total RNA was isolated using TriZol reagent (Invitrogen). The isolated RNA is then reverse-transcribed using oligo(dT) primer and Mo-MLV reverse transcriptase (Invitrogen) with DNAse I (Ambion) treatment for 30 min. […] The fragments were purified using Qiaquick PCR columns (Qiagen), analyzed on an ABI 3130xL genetic analyzer (Applied Biosystems) with peak positions identified by using a set of X-rhodamine (ROX)-labeled MapMarker1000 molecular weight standards (BioVentures). […]
# [3] = biological target: human Thyroid hormone Receptor alpha (TRa), THRA (gene 7067) (UniProt P10827); assay: ATG_hTRa_XSP1: Attagene TRANS-FACTORIAL Multi-Species (XSP1) HepG2 Assay for human Thyroid hormone Receptor alpha (TRa) (AID 2283805)
# Procedure, shortened: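 HepG2 cells transiently transfected with GAL4-UAS reporter units expressing chimeric NR-Gal4 proteins, dosed 24 hours with 3 nM 6-alpha-fluorotestosterone present. Reporter mRNA measured by RT-PCR and capillary electrophoresis; gain of signal fitted versus DMSO.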
# [4] = system: turtle Thyroid Hormone Receptor, alpha (TRa), gene 101949057; assay: ATG_trTRa_XSP1: Attagene TRANS-FACTORIAL Multi-Species (XSP1) HepG2 Assay for turtle Thyroid Hormone Receptor, alpha (TRa) (AID 2283806)
# Procedure, shortened: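 HepG2 cells transiently transfected with GAL4-UAS reporter units and chimeric receptor-Gal4 constructs, with 3 nM 6-alpha-fluorotestosterone present. Reporter mRNA was quantified 24 h after dosing by RT-PCR, 6-FAM labelling and capillary electrophoresis; gain of signal versus DMSO.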
# [5] = biological target: zebrafish Thyroid Hormone Receptor alpha (TRa), thraa (gene 30670) (UniProt Q98867); assay: ATG_zfTRa_XSP1: Attagene TRANS-FACTORIAL Multi-Species (XSP1) HepG2 Assay for zebrafish Thyroid Hormone Receptor alpha (TRa) (AID 2283807)
# Procedure, shortened: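 HepG2 cells transiently transfected with GAL4-UAS reporter units including a zebrafish TRa–Gal4 chimera, dosed 24 h with 3 nM 6-alpha-fluorotestosterone present. Reporter mRNA quantified by RT-PCR and capillary electrophoresis; gain versus DMSO.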
# [6] = biological target: human Thyroid hormone Receptor beta (TRb), THRB (gene 7068) (UniProt P10828); assay: ATG_hTRb_XSP1: Attagene TRANS-FACTORIAL Multi-Species (XSP1) HepG2 Assay for human Thyroid hormone Receptor beta (TRb) (AID 2283808)
# Procedure, shortened: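 HepG2 cells transiently transfected with reporter units driving GAL4-UAS reporters for chimeric NR-Gal4 proteins; 24 h chemical exposure with 3 nM 6-alpha-fluorotestosterone present. Reporter mRNA quantified by RT-PCR and capillary electrophoresis, gain of signal versus DMSO.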
# [7] = biological target: zebrafish Thyroid Hormone Receptor beta (TRb), thrb (gene 30607) (UniProt Q9PVE4); assay: ATG_zfTRb_XSP1: Attagene TRANS-FACTORIAL Multi-Species (XSP1) HepG2 Assay for zebrafish Thyroid Hormone Receptor beta (TRb) (AID 2283809)
# Procedure, shortened: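 HepG2 cells transiently transfected with multiplexed GAL4-UAS reporter units expressing chimeric zebrafish TRb–Gal4. Dosed 24 h with 3 nM 6-alpha-fluorotestosterone present; reporter mRNA measured by RT-PCR, HpaI digestion and capillary electrophoresis; gain of signal versus DMSO.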
# [8] = biological target: mouse Peroxisome Proliferator-activated Receptor gamma (PPARg), Pparg (gene 19016) (UniProt P37238); assay: ATG_mPPARg_XSP1: Attagene TRANS-FACTORIAL Multi-Species (XSP1) HepG2 Assay for mouse Peroxisome Proliferator-activated Receptor gamma (PPARg) (AID 2283802)
# Procedure, shortened: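 HepG2 cells transiently transfected with GAL4-UAS reporter units driven by mouse PPARg–GAL4 chimera; 3 nM 6-alpha-fluorotestosterone present. After 24 h dosing, reporter mRNA quantified by RT-PCR, fluorescent labelling and capillary electrophoresis; gain of signal versus DMSO.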
# [9] = biological target: Nuclear receptor subfamily 1 group I member 2 (Mus musculus) (UniProt O54915); assay: ATG_mPXR_XSP1: Attagene TRANS-FACTORIAL Multi-Species (XSP1) HepG2 Assay for mouse Pregnane X Receptor (PXR) (AID 2283803)
# Procedure, shortened: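 Transiently transfected HepG2 cells expressing a receptor-Gal4 chimera drive a GAL4-UAS reporter; 3 nM 6-alpha-fluorotestosterone included. Reporter mRNA read 24 h post-dose by RT-PCR and capillary electrophoresis; gain of signal relative to DMSO.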
# [10] = ATG_XTT_Cytotoxicity_XSP1: Cytotoxicity Assessment in the Attagene TRANS-FACTORIAL Multi-Species (XSP1) HepG2 Assay (AID 2283810)
# Procedure, shortened: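 XTT viability readout taken at 24 hours post-dosing in HepG2 liver cells co-treated with 3 nM 6-alpha-fluorotestosterone. Signal loss relative to DMSO controls reflects cytotoxicity.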
# Sequence of zebrafish Thyroid Hormone Receptor beta (TRb), thrb (gene 30607) (Q9PVE4 whole entry, looked up, the tested form may be a part): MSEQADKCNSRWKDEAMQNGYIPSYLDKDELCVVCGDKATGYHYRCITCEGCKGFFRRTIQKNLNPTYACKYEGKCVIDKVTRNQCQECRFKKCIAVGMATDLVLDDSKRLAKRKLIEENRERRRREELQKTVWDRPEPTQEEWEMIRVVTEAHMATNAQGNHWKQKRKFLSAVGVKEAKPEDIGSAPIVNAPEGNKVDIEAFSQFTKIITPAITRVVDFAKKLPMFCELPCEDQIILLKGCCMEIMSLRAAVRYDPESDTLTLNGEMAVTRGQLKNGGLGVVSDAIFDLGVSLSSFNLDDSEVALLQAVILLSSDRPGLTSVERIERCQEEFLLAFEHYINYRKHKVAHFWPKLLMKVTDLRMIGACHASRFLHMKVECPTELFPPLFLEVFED
# Sequence of mouse Peroxisome Proliferator-activated Receptor gamma (PPARg), Pparg (gene 19016) (P37238 whole entry, looked up, the tested form may be a part): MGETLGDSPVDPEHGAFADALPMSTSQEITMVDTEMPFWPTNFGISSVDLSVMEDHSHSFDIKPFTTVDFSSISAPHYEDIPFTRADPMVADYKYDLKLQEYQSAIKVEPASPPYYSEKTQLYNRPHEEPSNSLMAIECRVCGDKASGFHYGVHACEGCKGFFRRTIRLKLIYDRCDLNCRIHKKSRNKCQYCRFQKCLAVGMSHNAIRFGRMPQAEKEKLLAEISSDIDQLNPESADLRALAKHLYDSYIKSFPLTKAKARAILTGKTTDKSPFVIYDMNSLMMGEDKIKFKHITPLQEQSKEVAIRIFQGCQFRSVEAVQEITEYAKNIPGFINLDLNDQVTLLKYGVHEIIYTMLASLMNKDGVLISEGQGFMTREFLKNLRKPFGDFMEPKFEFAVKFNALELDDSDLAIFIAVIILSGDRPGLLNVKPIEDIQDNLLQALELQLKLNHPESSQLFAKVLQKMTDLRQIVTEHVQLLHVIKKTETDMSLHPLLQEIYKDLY
# Sequence of human Thyroid hormone Receptor beta (TRb), THRB (gene 7068) (P10828 whole entry, looked up, the tested form may be a part): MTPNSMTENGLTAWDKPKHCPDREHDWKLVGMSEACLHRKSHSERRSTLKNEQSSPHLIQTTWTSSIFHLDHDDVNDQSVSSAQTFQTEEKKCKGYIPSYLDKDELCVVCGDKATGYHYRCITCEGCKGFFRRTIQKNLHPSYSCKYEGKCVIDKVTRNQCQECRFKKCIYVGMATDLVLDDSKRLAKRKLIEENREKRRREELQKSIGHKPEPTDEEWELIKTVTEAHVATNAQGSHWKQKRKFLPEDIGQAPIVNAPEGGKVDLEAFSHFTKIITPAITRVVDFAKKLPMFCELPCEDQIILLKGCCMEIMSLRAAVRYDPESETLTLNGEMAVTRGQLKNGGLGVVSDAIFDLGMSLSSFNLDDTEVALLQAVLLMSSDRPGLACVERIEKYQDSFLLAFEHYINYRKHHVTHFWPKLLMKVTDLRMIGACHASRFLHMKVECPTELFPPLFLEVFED
# Sequence of human Thyroid hormone Receptor alpha (TRa), THRA (gene 7067) (P10827 whole entry, looked up, the tested form may be a part): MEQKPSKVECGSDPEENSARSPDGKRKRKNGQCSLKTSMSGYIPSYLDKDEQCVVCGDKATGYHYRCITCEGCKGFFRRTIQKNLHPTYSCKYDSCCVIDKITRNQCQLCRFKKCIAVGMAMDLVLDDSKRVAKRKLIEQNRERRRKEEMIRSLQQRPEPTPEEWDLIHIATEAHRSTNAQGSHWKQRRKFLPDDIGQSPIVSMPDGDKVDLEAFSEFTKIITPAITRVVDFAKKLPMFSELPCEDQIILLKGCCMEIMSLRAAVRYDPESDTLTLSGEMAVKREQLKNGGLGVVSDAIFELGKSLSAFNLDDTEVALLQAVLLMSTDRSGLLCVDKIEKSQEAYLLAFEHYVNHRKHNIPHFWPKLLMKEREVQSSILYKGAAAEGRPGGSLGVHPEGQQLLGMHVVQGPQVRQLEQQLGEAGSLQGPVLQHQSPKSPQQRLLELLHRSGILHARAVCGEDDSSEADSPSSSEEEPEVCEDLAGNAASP
# Sequence of zebrafish Thyroid Hormone Receptor alpha (TRa), thraa (gene 30670) (Q98867 whole entry, looked up, the tested form may be a part): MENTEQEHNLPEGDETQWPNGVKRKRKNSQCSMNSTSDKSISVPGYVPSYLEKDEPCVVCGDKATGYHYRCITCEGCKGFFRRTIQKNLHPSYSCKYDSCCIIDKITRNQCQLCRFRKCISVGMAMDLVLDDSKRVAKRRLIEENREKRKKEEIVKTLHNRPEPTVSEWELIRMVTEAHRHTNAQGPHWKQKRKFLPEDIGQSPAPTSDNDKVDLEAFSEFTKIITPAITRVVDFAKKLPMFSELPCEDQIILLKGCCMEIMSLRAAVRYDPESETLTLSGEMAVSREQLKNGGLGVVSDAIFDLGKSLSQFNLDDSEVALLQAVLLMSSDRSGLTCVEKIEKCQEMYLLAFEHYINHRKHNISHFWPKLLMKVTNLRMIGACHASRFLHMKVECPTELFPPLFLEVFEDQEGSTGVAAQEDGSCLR
# Sequence of Nuclear receptor subfamily 1 group I member 2 (Mus musculus) (O54915 whole entry, looked up, the tested form may be a part): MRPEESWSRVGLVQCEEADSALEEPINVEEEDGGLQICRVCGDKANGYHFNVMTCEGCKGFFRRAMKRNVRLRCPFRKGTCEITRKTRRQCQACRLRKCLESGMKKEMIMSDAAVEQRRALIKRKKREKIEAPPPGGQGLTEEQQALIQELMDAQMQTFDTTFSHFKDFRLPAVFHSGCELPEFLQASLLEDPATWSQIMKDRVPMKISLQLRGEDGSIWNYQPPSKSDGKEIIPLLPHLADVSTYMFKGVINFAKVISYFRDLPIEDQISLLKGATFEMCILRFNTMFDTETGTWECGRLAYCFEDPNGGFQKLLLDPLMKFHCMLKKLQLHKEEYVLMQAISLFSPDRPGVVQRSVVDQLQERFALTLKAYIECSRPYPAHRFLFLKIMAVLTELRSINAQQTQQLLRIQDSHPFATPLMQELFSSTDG
# Sequence of frog Thyroid hormone Receptor alpha (TRa), thra-a (gene 397942) (P15204 whole entry, looked up): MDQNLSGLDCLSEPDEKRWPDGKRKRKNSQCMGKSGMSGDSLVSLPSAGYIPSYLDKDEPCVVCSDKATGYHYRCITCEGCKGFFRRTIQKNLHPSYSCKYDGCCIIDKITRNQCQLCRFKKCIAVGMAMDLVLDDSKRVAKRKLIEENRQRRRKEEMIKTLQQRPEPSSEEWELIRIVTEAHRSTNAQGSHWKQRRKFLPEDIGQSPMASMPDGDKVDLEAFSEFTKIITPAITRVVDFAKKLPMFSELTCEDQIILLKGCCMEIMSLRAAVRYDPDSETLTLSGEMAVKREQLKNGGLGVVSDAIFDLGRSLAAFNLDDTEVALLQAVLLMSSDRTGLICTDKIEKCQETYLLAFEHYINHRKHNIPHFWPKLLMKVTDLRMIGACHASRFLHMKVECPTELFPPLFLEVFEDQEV
smiles,measurement,setting,value
Clc1ccc(C2(Cn3cncn3)CC(Br)CO2)c(Cl)c1 (stereo unspecified),outcome,[1],inactive
O=S(=O)(c1ccc(Cl)cc1)c1ccc(Cl)cc1,outcome,[1],inactive
O=C1C2(Cl)C3(Cl)C4(Cl)C(Cl)(Cl)C5(Cl)C3(Cl)C1(Cl)C5(Cl)C24Cl (stereo unspecified),outcome,[2],inactive
same,outcome,[3],inactive
same,outcome,[4],inactive
same,outcome,[5],inactive
same,outcome,[6],inactive
same,outcome,[7],inactive
same,outcome,[1],inactive
CC12CC1(C)C(=O)N(c1cc(Cl)cc(Cl)c1)C2=O (stereo unspecified),AC50,[8],39.2 µM (active)
same,AC50,[9],19.7 µM (active)
same,outcome,[2],inactive
same,outcome,[3],inactive
same,outcome,[4],inactive
same,outcome,[5],inactive
same,outcome,[7],inactive
same,outcome,[10],inactive
same,outcome,[1],inactive
CC1(C)CCC(Cc2ccc(Cl)cc2)C1(O)Cn1cncn1 (stereo unspecified),AC50,[8],78.6 µM (active)
same,AC50,[9],2.24 µM (active)
same,outcome,[4],inactive
same,outcome,[5],inactive
same,outcome,[6],inactive
same,outcome,[7],inactive
same,outcome,[10],inactive
same,outcome,[1],inactive
C[C@]12CCC(=O)C[C@@H]1CC[C@@H]1[C@@H]2CC[C@]2(C)[C@@H](O)CC[C@@H]12,outcome,[3],inactive
same,outcome,[4],inactive
same,outcome,[5],inactive
same,outcome,[6],inactive
same,outcome,[10],inactive
same,outcome,[1],inactive
CC(=O)C=C(C)C,outcome,[1],inactive
Oc1ccc(-c2ccccc2)cc1,outcome,[1],inactive
C[C@]12CC[C@H](O)CC1=CC[C@@H]1[C@@H]2CC[C@]2(C)C(=O)CC[C@@H]12,outcome,[1],inactive
Oc1c(I)cc(I)cc1I,outcome,[1],inactive
CC(C)(C)CC(C)(C)c1ccc(O)cc1,outcome,[9],inactive
same,outcome,[2],inactive
same,outcome,[4],inactive
same,outcome,[5],inactive
same,outcome,[7],inactive
same,outcome,[10],inactive
same,outcome,[1],inactive
CC(C)(C)c1cc(O)ccc1O,AC50,[8],14.9 µM (active)
same,outcome,[2],inactive
same,outcome,[3],inactive
same,outcome,[5],inactive
same,outcome,[7],inactive
same,outcome,[1],inactive
CC(C)C1CCC(Cc2ccc(Cl)cc2)C1(O)Cn1cncn1 (stereo unspecified),outcome,[1],inactive
C[C@H]1CCCC(=O)CCC/C=C/c2cc(O)cc(O)c2C(=O)O1,outcome,[1],inactive
COP(=O)(OC)O/C(=C\Cl)c1cc(Cl)c(Cl)cc1Cl,AC50,[8],32.3 µM (active)
same,AC50,[9],30.3 µM (active)
same,outcome,[5],inactive
same,outcome,[7],inactive
same,outcome,[1],inactive
